The record followed here is the supplement of paper PMC7411054.

Details in all cases: treatment time: 24 h
Assay [1] relates to HepG2-ACTB-RAB5A. As to the kind of experiment: lowest phenotypically active concentration; higher = less potent. A digest of the protocol:
(§1)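 Cells from fifteen gene-edited reporter lines (A549, HepG2 and WPMY1) were treated for 24 h at 0.3, 1, 3 or 9 µM and imaged live, four wells per condition. Features were normalised per well to solvent control wells. A condition deviated if ≥3 of 4 wells passed the 95th percentile of control Euclidean distances and was reproducible if its median replicate Pearson correlation beat the 95th percentile of non-replicates; phenotypic activity needed both.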

Assay [2] concerns HepG2-CANX-COX4. The description is as above. A digest of the protocol: as §1
Assay [3] relates to HepG2-TP53BP1-CLTA. The assay is described as above. A digest of the protocol:
as §1

Assay [4] deals with HepG2-TUBA1B-RELA. Described as above. A digest of the protocol:
as §1

Assay [5] concerns WPMY1-ACTB-RAB5A. The description is as above. A digest of the protocol: as §1
Assay [6] deals with WPMY1-CANX-COX4. Described as above. In outline: as §1
Assay [7] concerns WPMY1-GM130-SQSTM1. The description is as above. A digest of the protocol: as §1
The test system of assay [8] is WPMY1-TP53BP1-CLTA. Described as above. A digest of the protocol:
as §1

For assay [9], the system named is WPMY1-TUBA1B-RELA. The description is as above. A digest of the protocol:
as §1

In assay [10] the test system is WPMY1-ACTB-RAB5A. As to the kind of experiment: phenotypically active (imaging signature differs from DMSO and reproducible) at any of 0.3-9 uM (binary (1 = active, 0 = inactive)); higher = active. In outline: as §1

Structures can show the parent of a compound that is named as a salt.

On to `COc1ccc(-c2cc3c(C)nc(N)nc3n([C@H]3CC[C@H](OCCO)CC3)c2=O)cn1`, for which the “lowest phenotypically active concentration” value in assay [1], in assay [2], in assay [3], in assay [4], in assay [5] and in assay [6] was not above 0.3 µM in each case. Besides, the “lowest phenotypically active concentration” value in assay [7], in assay [8] and in [9] was not above 0.3 µM throughout. The phenotypically active in assay [10] was 1 (active).
On to `C[C@@H]1COCCN1c1cc(C2(S(C)(=O)=O)CC2)nc(-c2cccc3[nH]ccc23)n1`, for which the “lowest phenotypically active concentration” value in assay [1] is not above 0.3 µM; in [2], 1 µM; in assay [3], 1 µM; in assay [4], 1 µM; in assay [5], not above 0.3 µM; in [6] it was not above 0.3 µM. The “lowest phenotypically active concentration” value in assay [7] came out at 1 µM; in [8], 1 µM; in [9] it was 3 µM. Moreover, in assay [10], the phenotypically active was 1 (active).
`CC(=O)Nc1ccc(C(=O)Nc2ccccc2N)cc1`: the “lowest phenotypically active concentration” value in assay [1] worked out at 3 µM; in assay [2], 1 µM; in assay [3] it was 1 µM; in assay [4], 3 µM; in assay [5], 3 µM; in assay [6], 3 µM. The figures for the “lowest phenotypically active concentration” value in assay [7], in assay [8] and in assay [9] were 3 µM, 3 µM and 9 µM, respectively. Besides, the phenotypically active in assay [10] was 1 (active).
On to `Cc1cc(Nc2ncc3c(n2)N(C)C(=O)N(c2cc(NC(=O)c4cccc(C(F)(F)F)c4)ccc2C)C3)n(C)n1` [Pluripotin], for which the “lowest phenotypically active concentration” value in [1] was not above 0.3 µM; in [2], not above 0.3 µM; in assay [3] it was not above 0.3 µM; in assay [4], not above 0.3 µM; in assay [5], not above 0.3 µM; in assay [6], 1 µM. Moreover, the figures for the “lowest phenotypically active concentration” value in assay [7], in assay [8] and in assay [9] were not above 0.3 µM, 1 µM and 1 µM, respectively. The phenotypically active in assay [10] was 1 (active).
Take `COc1cc2nc(N3CCCN(C)CC3)nc(NC3CCN(Cc4ccccc4)CC3)c2cc1OC`: the “lowest phenotypically active concentration” value in assay [1] was not above 0.3 µM; in [2] it was 1 µM; in [3], 1 µM; in [4], not above 0.3 µM; in assay [5] it was 1 µM; in [6] it was 1 µM. Besides, the “lowest phenotypically active concentration” value is not above 0.3 µM in assay [7], 1 µM in assay [8] and 1 µM in assay [9]. Also, the phenotypically active in assay [10] was 1 (active).
On to `O=C(OC12CC3CC(CC(C3)C1)C2)c1ccc(NCc2cc(O)ccc2O)cc1` [Adaphostin], for which the “lowest phenotypically active concentration” value in assay [1] turned out to be 1 µM; in assay [2], 3 µM; in [3] it was 3 µM; in [4], 3 µM; in assay [5], 1 µM; in [6], 1 µM. The “lowest phenotypically active concentration” value in assay [7] amounted to 1 µM; in assay [8] it was 3 µM; in [9], 1 µM. Besides, the phenotypically active in assay [10] was 1 (active).
For the compound `Fc1ccccc1CNCc1ccc(-c2ccnc3[nH]ccc23)cc1` [OXA 06 dihydrochloride], the “lowest phenotypically active concentration” value is 1 µM in assay [1]; 1 µM in assay [2]; 1 µM in assay [3]; 1 µM in assay [4]; 1 µM in assay [5]; not above 0.3 µM in assay [6]. Further, the “lowest phenotypically active concentration” value in [7] stood at 1 µM; in assay [8], 9 µM; in assay [9], 1 µM. Besides, in assay [10], the phenotypically active is 1 (active).
Take `COc1ccc(S(=O)(=O)Nc2cccnc2Nc2ccc(O)cc2)cc1`: the “lowest phenotypically active concentration” value in assay [1] was 1 µM; in assay [2], 1 µM; in [3], 1 µM; in assay [4], 1 µM; in assay [5], not above 0.3 µM; in assay [6], not above 0.3 µM. Besides, the entries for the “lowest phenotypically active concentration” value in assay [7], in assay [8] and in assay [9] were 1 µM, not above 0.3 µM and not above 0.3 µM, respectively. The phenotypically active in assay [10] was 1 (active).
For the compound `COc1ccc2[nH]c(C(=O)c3ccccc3)cc2c1`, the “lowest phenotypically active concentration” value was not above 0.3 µM in assay [1]; not above 0.3 µM in assay [2]; not above 0.3 µM in assay [3]; not above 0.3 µM in assay [4]; not above 0.3 µM in assay [5]; 3 µM in [6]. Further, the “lowest phenotypically active concentration” value in [7], in assay [8] and in assay [9] was not above 0.3 µM each time. For the same compound, in [10], the phenotypically active was 1 (active).
